Assay outcomes (PubChem)
An excerpt weighted towards active compounds, which were near 3.5% of everything screened.
BoNT A protease: blocks Botulinum neurotoxin A light chain protease; multiplex microsphere protease substrate cleavage, flow cytometry; inhibition, % at 10 µM; AID 588499; 0.17% of 360,000 active; further: plate controls were buffer without enzyme for full effect and enzyme alone for no effect
BoNT F protease: inhibitors of Botulinum neurotoxin F light chain protease; Multiplex microsphere protease cleavage assay, flow cytometry; inhibition, % at 10 µM; 0.22% of 360,000 active; AID 588497; in the data active means inhibition above about 35%, passing the limit was not always enough; inconclusive means no clear call, values can overlap the other calls; further: plate controls were buffer without enzyme for full effect and enzyme alone for no effect
Autofluor counter: compound fluorescence in toxin protease inhibitor counterscreen. 3.1% of 360,000 active. compound autofluorescence counterscreen, microsphere flow cytometry; hits give high values. AID 624483. fluorescence intensity (concentration not given with the values); in the data active means fluorescence intensity above about 16000; inconclusive means no clear call, values can overlap the other calls
Anthrax LF prot: inhibitors of Bacillus anthracis lethal factor protease; P15917; multiplex microsphere protease cleavage assay, LF; inhibition, % at 10 µM; 0.12% of 360,000 active; further: plate controls were buffer without enzyme for full effect and enzyme alone for no effect
Target sequence (P15917 whole entry, looked up): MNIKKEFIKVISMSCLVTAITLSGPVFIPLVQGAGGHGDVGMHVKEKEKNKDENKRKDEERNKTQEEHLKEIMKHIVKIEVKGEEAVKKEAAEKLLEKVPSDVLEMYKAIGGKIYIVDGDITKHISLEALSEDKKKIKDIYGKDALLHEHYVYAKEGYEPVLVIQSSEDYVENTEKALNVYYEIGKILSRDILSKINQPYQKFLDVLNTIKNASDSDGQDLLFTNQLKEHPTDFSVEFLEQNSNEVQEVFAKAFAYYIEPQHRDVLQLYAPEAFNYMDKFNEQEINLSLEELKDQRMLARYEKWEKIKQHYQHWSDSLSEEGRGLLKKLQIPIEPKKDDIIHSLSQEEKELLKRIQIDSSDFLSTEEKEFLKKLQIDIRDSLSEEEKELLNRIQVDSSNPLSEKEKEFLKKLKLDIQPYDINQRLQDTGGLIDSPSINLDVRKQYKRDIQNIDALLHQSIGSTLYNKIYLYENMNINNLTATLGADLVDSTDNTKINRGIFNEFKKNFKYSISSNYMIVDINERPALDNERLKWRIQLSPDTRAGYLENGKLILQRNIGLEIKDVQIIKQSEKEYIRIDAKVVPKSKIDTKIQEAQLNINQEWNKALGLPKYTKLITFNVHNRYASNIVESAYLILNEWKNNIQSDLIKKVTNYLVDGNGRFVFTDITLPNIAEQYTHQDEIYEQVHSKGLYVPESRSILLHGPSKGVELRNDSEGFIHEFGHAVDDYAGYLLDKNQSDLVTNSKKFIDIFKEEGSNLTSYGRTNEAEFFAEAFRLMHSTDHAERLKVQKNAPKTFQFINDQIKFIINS
* marks the source's active call; other numbers are inactive results. Unless noted, no stated cut-off is given here; in the data, active means inhibition above about 30%; inconclusive means no clear call, values can overlap the other calls; inactive means below that.

Results for COc1nc(C)ccc1-c1noc(-c2ccco2)n1 ?
BoNT A protease: 0; BoNT F protease: 0; Autofluor counter: 20448*; Anthrax LF prot: -6

How did O=C(NCCc1c[nH]c2ccccc12)c1ccc([N+](=O)[O-])o1 do in these assays?
BoNT A protease: 0; BoNT F protease: -8; Autofluor counter: 3540; Anthrax LF prot: -5

Results for Oc1c(C=C2N=c3ccccc3=N2)sc(=S)n1-c1ccccc1 ?
BoNT A protease: 44*; BoNT F protease: 17; Autofluor counter: 2577; Anthrax LF prot: 26

Results for CCOc1ccc(OCC)c(NC(=O)C2CCCN(c3ncccn3)C2)c1 (centres undefined) ?
BoNT A protease: 0; BoNT F protease: -12; Autofluor counter: 7567; Anthrax LF prot: -6

How did CCCS(=O)(=O)NC(=O)C1(C)CCCN(C(=O)c2cc(-c3cccs3)oc2C)C1 (centres undefined) do in these assays?
BoNT A protease: 0; BoNT F protease: 1; Autofluor counter: 3803; Anthrax LF prot: -5

How did O=C(NNC(=O)c1ccncc1)c1ccncc1 do in these assays?
BoNT A protease: -1; BoNT F protease: 0; Autofluor counter: 22444*; Anthrax LF prot: -9

Results for CCC(C(=O)NC1CCCC1)N(C(=O)Cn1nnc(-c2ccc(C)o2)n1)c1cnc2ccccc2c1 (centres undefined) ?
BoNT A protease: -10; BoNT F protease: -11; Autofluor counter: 26220*; Anthrax LF prot: -1

How did c1coc(-c2nc3nc4ccccc4nc3n2CC2CCCO2)c1 (centres undefined) do in these assays?
BoNT A protease: 3; BoNT F protease: 1; Autofluor counter: 22833*; Anthrax LF prot: 4

What do the screens show for `CC(=O)N1c2ccc(S(=O)(=O)NCCC(=O)NCCc3cccc(C)c3)cc2CC1C` (centres undefined)?
BoNT A protease: 2; BoNT F protease: 5; Autofluor counter: 3839; Anthrax LF prot: -5

Results for CSc1ccc(C(=S)N2CCN(CCO)CC2)cc1 ?
BoNT A protease: -4; BoNT F protease: -4; Autofluor counter: 10601; Anthrax LF prot: -4

How did c1ccc(Cc2nnc3sc(Nc4ccccc4)nn23)cc1 do in these assays?
BoNT A protease: inconclusive; BoNT F protease: -3; Autofluor counter: 16579*; Anthrax LF prot: 0

How did COC(=O)C(c1cc(OC)c(O)c(OC)c1)(N1CCNC(C)C1)C(F)(F)F (centres undefined) do in these assays?
BoNT A protease: 3; BoNT F protease: 4; Autofluor counter: 18737*; Anthrax LF prot: -5

How did CN(C)c1ccc(/C=N/NC(=O)c2nnn(-c3nonc3N)c2COc2ccc(F)cc2)cc1 do in these assays?
BoNT A protease: 3; BoNT F protease: 27; Autofluor counter: 3819; Anthrax LF prot: 32*

How did CCOc1cc(CNn2nnnc2N)ccc1OCC(=O)NC(C)(C)C do in these assays?
BoNT A protease: -2; BoNT F protease: -4; Autofluor counter: 16985*; Anthrax LF prot: 0

How did O=C(Nc1cc(C(F)(F)F)ccc1N1CCOCC1)c1ccc2ccccc2n1 do in these assays?
BoNT A protease: 0; BoNT F protease: -2; Autofluor counter: 19909*; Anthrax LF prot: -5

Results for Cc1ccc(C)c(S(=O)(=O)NCc2ccc(C(=O)N3CCCCC3C)cc2)c1 (centres undefined) ?
BoNT A protease: 2; BoNT F protease: 4; Autofluor counter: 18934*; Anthrax LF prot: -12

What do the screens show for `Brc1ccccc1OCCCN1CCOCC1`?
BoNT A protease: 1; BoNT F protease: 0; Autofluor counter: 23079*; Anthrax LF prot: -7

What do the screens show for `Cn1c(N)c(C#N)c(-c2ccccc2)c(C#N)c1=O`?
BoNT A protease: 0; BoNT F protease: -4; Autofluor counter: 3410; Anthrax LF prot: -7

How did COc1cccc(-c2cc(C(F)(F)F)n3nc(N)nc3n2)c1 do in these assays?
BoNT A protease: -1; BoNT F protease: -4; Autofluor counter: 5309; Anthrax LF prot: -1

How did CC1CCN(S(=O)(=O)c2cccc(C(=O)NNC(=O)c3ccco3)c2)CC1 do in these assays?
BoNT A protease: -2; BoNT F protease: -5; Autofluor counter: 5213; Anthrax LF prot: -3

What do the screens show for `CC(C(=O)NCC1CCCO1)N(C(=O)c1snc(C(N)=O)c1N)c1cccc(F)c1` (centres undefined)?
BoNT A protease: -1; BoNT F protease: -6; Autofluor counter: 9542; Anthrax LF prot: -7

Results for Cc1ccccc1NC(=O)Cc1nnc(SCC(=O)NC2=NCCS2)n1C ?
BoNT A protease: 1; BoNT F protease: 11; Autofluor counter: 3124; Anthrax LF prot: 2

How did COc1cc(C=O)ccc1OCCSc1ccc(C)cc1 do in these assays?
BoNT A protease: 3; BoNT F protease: 2; Autofluor counter: 18295*; Anthrax LF prot: -5

Results for COc1ccc(/C(N)=N/OC(=O)Cc2ccccc2OC)cc1 ?
BoNT A protease: -2; BoNT F protease: -5; Autofluor counter: 21398*; Anthrax LF prot: -4

Results for CCn1c(C)c(C(C)=O)c(N2CCN(C(c3ccccc3)c3ccccc3)CC2)nc1=S ?
BoNT A protease: 6; BoNT F protease: -4; Autofluor counter: 4010; Anthrax LF prot: 0

Results for COc1ccc(N2CCN(C(=O)CCc3ccc(S(=O)(=O)NC(C)(C)C)cc3)CC2)cc1 ?
BoNT A protease: -2; BoNT F protease: 0; Autofluor counter: 5058; Anthrax LF prot: -3

Results for CCC(C(=O)NCc1cccnc1)n1nc(C)n2c(cc3occc32)c1=O (centres undefined) ?
BoNT A protease: 0; BoNT F protease: -3; Autofluor counter: 5168; Anthrax LF prot: 1

Results for COc1ccc(/C=C/C(=O)c2ccc[nH]2)cc1OC ?
BoNT A protease: 0; BoNT F protease: 0; Autofluor counter: 16560*; Anthrax LF prot: -1

How did CCOC(=O)c1nnn(-c2nonc2N)c1CN1CCCCCC1 do in these assays?
BoNT A protease: 1; BoNT F protease: 4; Autofluor counter: 16135*; Anthrax LF prot: -2

Results for Cc1occc1C(=O)N1CCC2(CC1)OCCO2 ?
BoNT A protease: inconclusive; BoNT F protease: -1; Autofluor counter: 23817*; Anthrax LF prot: -1

Results for CN(C)S(=O)(=O)N1CCN(c2cccc(Cl)c2)CC1 ?
BoNT A protease: inconclusive; BoNT F protease: 3; Autofluor counter: 21047*; Anthrax LF prot: -1

Results for CCOC(=O)c1c(NC(=O)c2ccccc2Br)sc2c1CCc1ccccc1-2 ?
BoNT A protease: inconclusive; BoNT F protease: 4; Autofluor counter: 22027*; Anthrax LF prot: -2

What do the screens show for `Cc1ccc2[nH]cc(CCNC(=O)Nc3ccccc3)c2c1`?
BoNT A protease: -3; BoNT F protease: -7; Autofluor counter: 21739*; Anthrax LF prot: 0

Results for CN1C(=O)CC(N2CCC(c3nc4ccccc4s3)CC2)C1=O (centres undefined) ?
BoNT A protease: 1; BoNT F protease: -8; Autofluor counter: 4687; Anthrax LF prot: 1

Results for NS(=O)(=O)c1cccc(NC(=O)COC(=O)CCN2C(=O)c3ccccc3C2=O)c1 ?
BoNT A protease: -5; BoNT F protease: -2; Autofluor counter: 8394; Anthrax LF prot: -3

Results for COC(=O)c1ccc2nccnc2c1 ?
BoNT A protease: 0; BoNT F protease: 0; Autofluor counter: 6135; Anthrax LF prot: 1

What do the screens show for `Cc1ccc(OC(F)F)c(NC(=O)Nc2cccc(C(F)(F)F)c2)c1`?
BoNT A protease: 1; BoNT F protease: -4; Autofluor counter: 19099*; Anthrax LF prot: -3

Results for COc1cccc(NC(=O)CCC2CCN(C(=O)c3ccc(C(C)=O)s3)CC2)c1 ?
BoNT A protease: 1; BoNT F protease: -4; Autofluor counter: 5396; Anthrax LF prot: -2
